# Data as given in PubChem BioAssay AID504848 (National Center for Advancing Translational Sciences (NCATS), 2011).
# Out of some 2,300 compounds screened, about 1,400 (61%) were called active. About 29% were inconclusive and are not listed. Calls come from the whole dose curve; as a rule, active = well fitted inhibition curve with a large enough effect; inconclusive = small, poorly fitted or top-dose-only effect, or effect the other way; inactive = no such curve, though single readings can be large or run the other way. So high a share suggests a set chosen from earlier hits. Some of the results follow.
# Test: Confirmation screen for delayed death inhibitors of the malarial parasite plastid, 96 hour incubation; note: nearly all actives have a fitted effect of over 60% in size
# Conditions: P. falciparum luciferase growth in erythrocytes; series mostly up to 28.7 µM
# Source text: The goal of this screen is to discover new antimalarial compounds that act by inhibiting the development of the apicoplast in the malarial parasite Plasmodium falciparum. The biochemical processes that make this organelle essential for erythrocytic stage parasites are not well understood. However, antibiotics, such as azithromycin and tetracycline, which target the apicoplast translational machinery, have a potent antimalarial effect. […] We have developed a cell-based assay that measures parasite growth based on the expression of an integrated copy of a firefly luciferase reporter. To detect small molecules that cause this "delayed death phenotype, erythrocytes infected with the luciferase-expressing parasites were incubated with compounds for either one or two generations, corresponding to 48 and 96 hours, respectively. Compounds that inhibit parasite growth in the second generation, but not the first, should be enriched in antimalarials that target the apicoplast. Growth inhibition is detected by a decrease in luciferase activity. MLPCN Grant: R21 NS059500 Assay Provider: David Fidock and Eric Ekland, Columbia University Keywords: NIH Roadmap, MLPCN, MLI, MLSMR, qHTS, NCGC, qHTS, malaria, luciferase, viability
# Four microliters of culture medium (RPMI 1640 with 0.5% w/v Albumax (GIBCO), 24 mM sodium bicarbonate and 10 ug/mL gentamycin) were dispensed by a Multi-drop Combi into white solid 1536-well plates (Grenier) and 23 nL compound was added by a pin tool. Four microliters of infected erythrocytes (2% hematocrit, 0.1% parasitemia final concentration) in culture medium were dispensed and the plates incubated for 96 hours at 37 C in 5% CO2. Two microliters of luciferase detection reagent was added and luminescence was detected by a ViewLux (PerkinElmer) reader
# Potency is the fitted concentration of half-maximal effect.
row,Compound,Potency
1,O=C(Nc1ccc(S(=O)(=O)NCc2ccco2)cc1)c1ccc2ccccc2n1,12.6 µM (active)
2,COc1ccc(CN(C(=O)c2oc3ccc(F)cc3c2C)C2CCS(=O)(=O)C2)cc1 (configuration not stated),14.1 µM (active)
3,Cn1nnnc1Sc1ncnc2scc(-c3ccc[nH]3)c12,11.2 µM (active)
4,CCOC(=O)Cn1c(S(=O)(=O)Cc2cccc(F)c2)nc(-c2ccccc2)c1-c1ccccc1,7.08 µM (active)
5,COc1cccc(/C=C2\SC(N3CCCC(C)C3)=NC2=O)c1OC (configuration not stated),11.2 µM (active)
6,Cc1ccc(-n2ncc3c(SCc4ccccn4)ncnc32)c(C)c1,14.1 µM (active)
7,Cn1c(/C=C/c2ccc(Cl)cc2)c([N+](=O)[O-])c(=O)n(C)c1=O,6.31 µM (active)
8,CC(C)(C(=O)N[C@H](CO)c1ccccc1)C(=O)N[C@H](CO)c1ccccc1,inactive
9,CC(C)CNC(=O)C(=O)Nc1cc2c3c(c1)C(C)C(=O)N3CCC2 (configuration not stated),14.1 µM (active)
10,COc1cnc(-c2ccccn2)nc1N(C)c1ccccc1,2 µM (active)
11,C=CCN(c1ccccc1)S(=O)(=O)c1cccc(C(=O)N2CC(C)CC(C)C2)c1 (configuration not stated),12.6 µM (active)
12,COc1ccc(C(=O)/C=C/c2cccnc2)c(OC)c1,3.55 µM (active)
13,COc1cc([N+](=O)[O-])ccc1NC(=O)Nc1cccnc1,10 µM (active)
14,O=C(c1ccccc1)c1nn(-c2ccc(Cl)cc2)c(=O)cc1C(F)(F)F,12.6 µM (active)
15,CCOc1cc([N+](=O)[O-])cc(/C=N/NC(=O)c2c(-c3ccccc3)noc2C)c1O,14.1 µM (active)
16,Cc1ccc(C(=O)C(C(=O)/C=C/c2ccccc2)=C2SCCCS2)cc1,7.94 µM (active)
17,COc1ccccc1CNC(=O)c1ccc(-c2ccccc2Cl)o1,6.31 µM (active)
18,CCOC(=O)C(=Cc1ccc(Br)cc1)C(=O)OCC,7.94 µM (active)
19,COc1ccc(/C=C2\CC/C(=C\c3ccc(OC)c(OC)c3)C2=O)cc1OC,14.1 µM (active)
20,Cc1cc(C)nc(SCC(=O)c2ccc(C)c(C)c2)n1,12.6 µM (active)
21,CN1C(=O)C(C)(C)c2cc(S(=O)(=O)NCC3CCC(C(=O)NCc4ccc(F)cc4)CC3)ccc21 (configuration not stated),11.2 µM (active)
22,Cc1c(NC(=O)C(C)Sc2nccn2C)c(=O)n(-c2ccccc2)n1C (configuration not stated),inactive
23,COc1ccc2[nH]cc(C(=O)CCl)c2c1,12.6 µM (active)

row,Compound,Potency
1,COc1ccc2c(c1OC)C(=O)N1N=C(c3ccccc3)CC21 (configuration not stated),2.24 µM (active)
2,CC1C/C(=C/c2ccncc2)C(=O)/C(=C/c2ccncc2)C1 (configuration not stated),3.55 µM (active)
3,O=C(c1ccc(OC2CCN(Cc3ccccc3OC(F)F)CC2)cc1)N1CCCC1,2.51 µM (active)
4,COc1cc(/C=C/C(=O)c2ccc(O)cc2)ccc1OCC#N,10 µM (active)
5,O=C(CCl)Nc1c2c(nn1-c1ccccc1)CSC2,2.24 µM (active)
6,O=S(=O)(c1cccs1)N1CCN(c2ccnc3cc(Cl)ccc23)CC1,4.47 µM (active)
7,CCOC(=O)/C=C/C(=O)Nc1ccc(S(=O)(=O)N(C)c2ccccc2)cc1,10 µM (active)
8,CCOC(=O)c1c(S(=O)(=O)NCC(=O)N2CCN(c3ccccc3OC)CC2)c(C)n(C)c1C,12.6 µM (active)
9,CCCC(=O)N1CCN(c2ccc(NC(=O)c3ccc([N+](=O)[O-])o3)cc2Cl)CC1,8.91 µM (active)
10,CCC1CCCCN1CCCNC(=O)CNC(=O)c1nn(-c2ccc(OC)c(Cl)c2)c(=O)c2ccccc12 (configuration not stated),6.31 µM (active)
11,CCOc1ccccc1CN1CCN(Cc2ccc3cccc(OC)c3n2)CC1CCO (configuration not stated),12.6 µM (active)
12,CCOc1ccc(/C=C/[N+](=O)[O-])c2ccccc12,15.8 µM (active)
13,Cn1nc(C(F)(F)F)c(C(=O)Nc2ccc(F)cc2F)c1Sc1ccc(C(F)(F)F)cc1,7.94 µM (active)
14,N#C/C(=C\c1c(Oc2ccccc2Cl)nc2ccccn2c1=O)C(=O)NC1CCS(=O)(=O)C1 (configuration not stated),12.6 µM (active)
15,CC(C)CN1C2CCCC1CC(NC(=S)NCc1ccco1)C2 (configuration not stated),10 µM (active)
16,CC(NC(=O)c1cc2sccc2n1C)c1ccc2c(c1)OCCO2 (configuration not stated),inactive
17,CCCCNC(=O)c1ccc(CS(=O)(=O)c2cccc(C(F)(F)F)c2)o1,inactive
18,Cc1cc(C)n(CC(O)COc2ccccc2)n1 (configuration not stated),0.891 µM (active)
19,Cc1cc(=O)oc2ccc(OCC(=O)N3CCc4ccccc43)cc12,6.31 µM (active)
20,O=C(/C=C/c1ccncc1)c1ccc2c(c1)OCCO2,12.6 µM (active)
21,C/C(=C\C(=O)OCCCCCCCCC(=O)O)C[C@@H]1OC[C@H](C[C@@H]2O[C@H]2[C@@H](C)[C@H](C)O)[C@@H](O)[C@H]1O,0.501 µM (active)
22,CC(Sc1nc2cc(Cl)ccc2s1)C(=O)Nc1cccc(S(=O)(=O)N2CCOCC2)c1 (configuration not stated),12.6 µM (active)
23,N#CC(C#N)=C1C=CC=CN1/C(=C\c1ccco1)C(=O)c1ccc(-c2ccccc2)cc1,12.6 µM (active)

row,Compound,Potency
1,CCOc1ccc(C2NC(=S)NC3=C2CCc2ccccc23)cc1 (configuration not stated),14.1 µM (active)
2,Cc1csc(NC(=O)Cc2coc3cc(C)c(C(C)C)cc23)n1,12.6 µM (active)
3,O=C1CN(C(=O)c2ccc(Cl)c(S(=O)(=O)N3CCc4ccccc43)c2)c2ccccc2N1,12.6 µM (active)
4,COC(=O)[C@@]12CCCN1[C@H](c1ccc(-c3cccc(Cl)c3)c(OC)c1)[C@H]1C(=O)N(C)C(=O)[C@H]12,1.12 µM (active)
5,COc1ccc(Cl)cc1NC(=O)c1noc(C)c1[N+](=O)[O-],12.6 µM (active)
6,O=C(Cn1c(=O)sc2ccccc21)Nc1nc2c(s1)CCCC2,inactive
7,CC(C)(C)C(=O)/C(=C\c1cccc([N+](=O)[O-])c1)n1cncn1,10 µM (active)
8,CCN(CC)Cc1cc2[nH]c3c4ccc(Cl)cc4ncc3c2cc1OC,0.199 µM (active)
9,COc1ccc(CNCc2ccc3ccccc3c2)c(OC)c1,11.2 µM (active)
10,O=C(Nc1cccc(Br)c1)c1ccc2snnc2c1,inactive
11,Clc1ccc2nc(-c3ccccn3)c(Nc3ccc4c(c3)OCO4)n2c1,10 µM (active)
12,CCCCC1(c2ccc(F)cc2)NC(=O)N(CC(=O)N2CCN(C(=O)c3ccco3)CC2)C1=O (configuration not stated),12.6 µM (active)
13,CCn1nc(C)c(NC(=O)CC23CC4CC(CC(C4)C2)C3)c1C,inactive
14,CSCCC(NC(=O)c1ccccc1Cl)C(=O)N1CCN(C(c2ccccc2)c2ccccc2)CC1 (configuration not stated),3.98 µM (active)
15,Cc1ccc(C2C3=C(CC(C)(C)CC3=O)N=C3c4ccccc4C(=O)C32)cc1 (configuration not stated),7.08 µM (active)
16,C/C=C(\C)C(=O)NCCN1C2=NC[C@H](Cc3ccccc3)N2C[C@H]1Cc1ccc(O)cc1,3.55 µM (active)
17,Cc1cccc[n+]1CC(=O)Nc1ccc([N+](=O)[O-])cc1,12.6 µM (active)
18,CCOC(=O)c1ccc(CNC(=O)c2cc(COc3ccccc3SC)on2)o1,inactive
19,CCCCNc1nc2sc3c(c2c(=O)n1-c1cccc(Cl)c1)CCN(C)C3,1.26 µM (active)
20,COc1ccc(N(CC(=O)N/N=C/c2cccnc2)S(=O)(=O)c2ccccc2)c(OC)c1,6.31 µM (active)
21,NC(=O)CSc1nc2c(sc3ccccc32)c(=O)n1CCCN1CCOCC1,3.16 µM (active)
22,COc1ccccc1OCC(=O)Nc1cc(Cl)ccc1Oc1ccccc1,inactive
23,Cc1ccc(CS(=O)(=O)Cc2ccc(C(=O)NC3CCCC3)o2)cc1,10 µM (active)

row,Compound,Potency
1,Cc1onc(-c2c(F)cccc2Cl)c1-c1nnc(-c2ccc(C(F)(F)F)cc2)o1,6.31 µM (active)
2,COc1cc2c(cc1OC)-c1cc(N3CCc4ccccc43)nc(=O)n1CC2,5.01 µM (active)
3,COc1ccccc1C1CCCN1Cc1nc(-c2ccc(C)s2)oc1C (configuration not stated),14.1 µM (active)
4,Cc1nc([N+](=O)[O-])c(Br)n1CC(=O)c1ccc(Cl)cc1,7.94 µM (active)
5,Cc1ccc(S(=O)(=O)N(CC(=O)NCc2ccco2)c2ccccc2C)cc1,11.2 µM (active)
6,O=c1[nH]c(=O)n(Cc2ccco2)c2c1C(C(F)(F)F)(C(F)(F)F)N=C(CCc1ccccc1)N2,6.31 µM (active)
7,COc1ccc(CCNS(=O)(=O)c2ccc(Br)s2)cc1,inactive
8,CCOC(=O)C(Cc1ccccc1)C(=O)Nc1cccc2ccccc12 (configuration not stated),5.01 µM (active)
9,COc1ccc(CCNc2cc(C)nc3c(-c4ccc(Cl)cc4)c(C)nn23)cc1OC,11.2 µM (active)
10,Brc1c(CSc2nc3ccccc3s2)nc2ncccn12,6.31 µM (active)
11,COc1cc(CNc2cccc(C(=O)O)c2)cc(Br)c1OCC(=O)NC(C)(C)C,12.6 µM (active)
12,COc1ccc(CN2C(=O)c3ccccc3C2C(=O)NC2CCC(C)CC2)c(OC)c1 (configuration not stated),7.08 µM (active)
13,CN(Cc1nc2ccccc2c(=O)[nH]1)C(=O)c1cccc(S(=O)(=O)N2CCc3ccccc32)c1,11.2 µM (active)
14,CCOc1ccccc1Nc1nnc(SC(C)C(=O)Nc2nc(-c3ccccc3)cs2)s1 (configuration not stated),15.8 µM (active)
15,Nc1ccc2nc(-c3ccc(-c4nc5ccc(N)cc5[nH]4)cc3)[nH]c2c1,5.62 µM (active)
16,COc1cccc(/C=C2\SC(=S)N(CCC(=O)N3CCCCC3CCO)C2=O)c1 (configuration not stated),6.31 µM (active)
17,Cc1cc(Sc2nnc(N)s2)c2ccccc2n1,5.62 µM (active)
18,OC1CCN(c2c3c(nc4cc(-c5ccc(Cl)cc5)nn24)CCC3)CC1,3.98 µM (active)
19,CCc1ccc(-c2cc(C)no2)cc1S(=O)(=O)NCc1ccco1,12.6 µM (active)
20,CCOC(=O)c1c(C)[nH]c(C(=O)Nc2cc(OCC)c(N3CCOCC3)cc2OCC)c1C,2.51 µM (active)
21,CCOCCCn1c(C)nc2c(c1=O)c1nc3ccccc3nc1n2CCC1=CCCCC1,3.16 µM (active)
22,O=C(CCN1C(=O)/C(=C/c2ccccc2)SC1=S)NCCc1ccc(O)cc1,inactive
23,Cc1c(OC(C)C(=O)NCC2CCC(C(=O)O)CC2)ccc2c1oc(=O)c1ccccc12 (configuration not stated),12.6 µM (active)
